The supplement of paper PMC10338343
± gives the standard deviation.

Assays:
[1] = system: MILI (PIWIL2) piRISC loaded with piRNA #1 (26 nt); assay: pre-steady-state target cleavage rate (min^-1); guide: piRNA #1 5'p-UGAGGUAGUAGGUUGUAUAGUAUCCA; higher = faster piRNA-guided slicing of the target; details: auxiliary factor: 500 nM mouse GTSF1;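 further: 1 nM active piRISC with 0.1 nM target library at 33 °C single turnover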
In short: (§1)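 Cleave-'n-Seq measured uncleaved targets by sequencing after a transcribed, DNA-blocked target RNA library […] was mixed with 1 nM active affinity-purified piRISC holding one synthetic guide, with or without 500 nM GTSF1 partner protein, at 33 °C in HEPES–potassium acetate buffer for 0–8 or 0–960 min. Counts were normalised to depth and to weakly complementary targets, three trials were pooled, and k3 was capped at 0.0001 min^-1. A burst-and-steady-state fit gave the pre-steady-state cleavage rate.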

[2] = system: EfPiwi piRISC loaded with piRNA #1 (26 nt); assay: pre-steady-state target cleavage rate (min^-1); auxiliary factor: 500 nM Ephydatia muelleri Gtsf1; guide: piRNA #1 5'p-UGAGGUAGUAGGUUGUAUAGUAUCCA; MIWI and MILI are mouse PIWI proteins and EfPiwi is from a freshwater sponge; tags in brackets are library labels; higher = faster piRNA-guided slicing of the target
In short: as §1

Row | Sequence | pre-steady-state target cleavage rate [1] | pre-steady-state target cleavage rate [2]
1 | GGAGAGGAUACUAUACUAGCUACUACCUCA | 0.113 ± 0.011 | 0.00387 ± 0.0029
2 | GGAGAGGAUAUCUAUACAACCUACUACCUCA | 0.0599 ± 0.0073 | 0.00594 ± 0.0046
3 | GGAGACCAUACUAUACAACGUACUACCUCA | 0.0191 ± 0.0046 | 0.00482 ± 0.0015
4 | GGAGUGGAUACUAUACAACCUACUAUCUCA | 0.137 ± 0.011 | 0.0684 ± 0.026
5 | GGAGAGGAUACUAUAGAAGCUACUACCUCA | 0.0647 ± 0.0095 | 0.00238 ± 0.0021
6 | GGAGACGAUACUAUACAUCCUACUACCACA | 0.334 ± 0.021 | 0.0049 ± 0.0017
7 | GGAGACCAAUACUAUACAACCUACUACCUCA | 0.193 ± 0.021 | 0.5 ± 0.18
8 | GGAGACCAUAGUAUACAUCCUACUACCUCA | 0.19 ± 0.014 | 0.00617 ± 0.0032
9 | GGAGUGGAUACUAAACAACCUAGUACCUCA | 0.0567 ± 0.011 | 0.00256 ± 0.0016
10 | GGAGUGGAUAGUAUACAACGUACUACCUCA | 0.0168 ± 0.0038 | 0.00231 ± 0.0021
11 | GGAGAGGAUACUAUACAGCCUACUACCUCA | 0.132 ± 0.013 | 0.105 ± 0.04
12 | GGAGAGGUUACUAUACAAGCUACUACCUCA | 0.0739 ± 0.012 | 0.0046 ± 0.0021
13 | GGAGACCAAUGUAUACAACCUACUACCUCA | 0.0592 ± 0.01 | 0.0133 ± 0.0056
14 | GGAGUGGAUACUAUACAUCCUAGUACCUCA | 0.103 ± 0.019 | 0.00411 ± 0.0015
15 | GGAGAGGAUACUAUACAACCUACAUCCUCA | 0.00373 ± 0.0031 | 0.00358 ± 0.0016
16 | GGAGAGGAUACUAUACAUCCUACUACCUCA | 0.28 ± 0.023 | 0.0116 ± 0.0055
17 | GGAGACGAUACUAUACAACCUACUACCAUCA | 0.134 ± 0.013 | 0.00489 ± 0.002
18 | GGAGACCAUACUAUACAAACUACUACCUCA | 0.234 ± 0.017 | 0.00853 ± 0.0037
19 | GGAGACCAUACUACACAACCUACUACCUCA | 0.215 ± 0.018 | 0.0182 ± 0.0078
20 | GGAGACCAUACUAUACAACCUAUCUACCUCA | 0.0997 ± 0.014 | 0.00419 ± 0.0028
